Tb PFK inh-1 = qHTS Assay to Find Inhibitors of T. brucei phosphofructokinase; ATP-dependent 6-phosphofructokinase (Trypanosoma brucei brucei), O15648; T. brucei PFK, ADP-Glo luminescence; Potency, µM (titrated, usually from 57.5 µM), usual class: inhibitors; 0.17% of 330,000 active; AID 485367, 2010; also: nearly all actives have a fitted effect of over 60% in size
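Activity is normalized to no-enzyme wells (full inhibition) and 1.25 nM enzyme wells (no inhibition). Reaction: 0.5 mM F6P, 0.1 mM ATP, 45 min RT, ADP-Glo luminescence; concentration-response curves fitted and classed by quality.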
Pin1 inhibitor = qHTS Assay to Find Inhibitors of Pin1; Peptidyl-prolyl cis-trans isomerase NIMA-interacting 1 (Homo sapiens), Q13526; AID 504891, 2011; 0.009% of 390,000 active; Potency, µM (series often up to 115 µM), actives largely listed as inhibitors; Pin1 FP peptide displacement, HiFluor488, 10 min; active = well fitted inhibition curve with a large enough effect in the polarisation, with a control signal flat, not every such curve was filed as active; inconclusive = small, poorly fitted or top-dose-only effect, or effect the other way, or a change in a side signal; inactive = no such curve, though single readings can be large or run the other way; the % refers to the polarisation
Target sequence (Q13526 whole entry, looked up): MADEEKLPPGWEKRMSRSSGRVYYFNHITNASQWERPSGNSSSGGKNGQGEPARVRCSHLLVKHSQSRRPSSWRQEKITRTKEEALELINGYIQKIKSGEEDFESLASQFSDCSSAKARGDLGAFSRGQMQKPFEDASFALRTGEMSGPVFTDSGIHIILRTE
PGK inhibitor = qHTS Assay to Find Inhibitors of Phosphoglycerate Kinase; Phosphoglycerate kinase, glycosomal (Trypanosoma brucei brucei), P07378; PGK/GAPDH coupled, Kinase-Glo luminescence, 60 min; Potency, µM (titrated, usually from 57.5 µM), most hits filed as inhibitors; 0.043% of 380,000 active; AID 602233, 2012; also: nearly all actives have a fitted effect of over 60% in size
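Luminescent ATP detection (Kinase-Glo Plus) follows a 60-minute room-temperature incubation, with wells lacking PGK as controls. Buffer: 100 mM TEA (pH 7.6), 5 mM MgCl2, 0.01% Tween-20. Coupling enzyme GAPDH (100 nM final) supplies unstable 1,3-BPG in-well.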
PI4K2A inh = qHTS for small molecular inhibitors of PI4K2A | Phosphatidylinositol 4-kinase type 2-alpha (Homo sapiens), Q9BTU6 | purified PI4K2A, ADP-Glo luminescence, 1 h; hits give low values | activity change, negative = inhibition, % at 76.9 µM | 0.13% of 420,000 active; in the data active = activity change below about -50%; inconclusive = mostly about -30% to -49%
Target sequence (Q9BTU6 whole entry, looked up): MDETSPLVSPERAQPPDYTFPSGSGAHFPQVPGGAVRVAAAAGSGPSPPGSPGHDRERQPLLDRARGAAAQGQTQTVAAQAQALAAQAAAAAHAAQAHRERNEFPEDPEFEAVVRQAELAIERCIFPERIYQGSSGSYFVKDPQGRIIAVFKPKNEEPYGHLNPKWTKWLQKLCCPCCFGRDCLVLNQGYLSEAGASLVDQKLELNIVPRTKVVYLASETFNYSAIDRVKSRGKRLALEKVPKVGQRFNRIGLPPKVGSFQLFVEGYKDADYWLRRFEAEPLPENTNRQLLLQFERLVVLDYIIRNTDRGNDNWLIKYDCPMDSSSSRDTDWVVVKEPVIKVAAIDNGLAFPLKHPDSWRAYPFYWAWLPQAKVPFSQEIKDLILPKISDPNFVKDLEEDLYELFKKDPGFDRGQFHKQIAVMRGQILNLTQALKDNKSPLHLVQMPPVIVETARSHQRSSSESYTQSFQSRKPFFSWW
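ADP-Glo luminescence measured ADP generated by PI4K2A enzyme (4 ug/mL before mixing) with 1.2 mM PI substrate (pre-mix) and 300 microM ATP (pre-mix). Tris pH7.5 buffer with MgCl2, Triton X-100; 1 h reaction at ambient temperature.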
Chronic BCR inh = qHTS Assay to Find Inhibitors of Chronic Active B-Cell Receptor Signaling; Potency, µM (doses to about 46.1 µM), usual class: inhibitors; ABC-DLBCL IkBa-CBG/CBR reporter, luminescence ratio, 4 h; 0.05% of 340,000 active; active = well fitted inhibition curve with a large enough effect in the signal ratio, with a control signal flat, not every such curve was filed as active; inconclusive = small, poorly fitted or top-dose-only effect, or effect the other way, or a change in a side signal; the % refers to the signal ratio
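TMD8 ABC-DLBCL cells carrying doxycycline-inducible green luciferase fused to IkappaBalpha plus unfused red luciferase were exposed to compounds (up to 46 uM) for 4 hrs at 37C. Activity came from the overlap-corrected green/red luminescence ratio.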
Tb PFK KinaseGlo = Tb PFK orthogonal confirmatory assay using ATP depletion (Kinase-Glo Plus) as an alternative measure of Tb PFK activity: Hit Validation. shares compounds with Tb PFK inh-1. Tb PFK enzyme, ATP depletion, Kinase-Glo Plus luminescence. Potency, µM (highest dose often 57.5 µM). 47% of 1,100 active; calls by dose curve; also: nearly all actives have a fitted effect of over 60% in size
Tb PFK inh-2 = Inhibitors of T. brucei phosphofructokinase: Hit Validation | 41% of 1,100 active | purified T. brucei PFK, ADP-Glo luminescence, 45 min | shares compounds with Tb PFK inh-1 | Potency, µM (titrated, usually from 57.5 µM), usual class: inhibitors | AID 504637, 2011; also: nearly all actives have a fitted effect of over 60% in size
Hits are given with their value; – = inactive; ? = inconclusive; · = not tested or not shown; ! = not confirmed by another sample. Hits are enriched below; roughly 0.34% of the tested compounds scored in any of these assays. Unless noted, calls follow the shape of the dose curve; as a rule, active = well fitted curve in the direction sought with a large enough effect; inconclusive = small, poorly fitted or top-dose-only effect, or another doubt; inactive = no such curve, though single readings can be large; an effect the other way counts as inactive or inconclusive.

SMILES	Tb PFK inh-1	Pin1 inhibitor	PGK inhibitor	PI4K2A inh	Chronic BCR inh	Tb PFK KinaseGlo	Tb PFK inh-2
CC(C)(C)C(=O)[C@@H]1[C@@H]2C(=O)N(c3ccc4c(c3)OCCO4)C(=O)[C@@H]2C2c3ccccc3C=CN21 (some centres undefined)	?	–	–	–	?	–	–
NS(=O)(=O)c1ccc(NC(=O)Nc2cccc(Cl)c2)cc1	24µM	–	–	–	–	?	?
CC(=O)Nc1ccc(SCC(=O)c2ccc(Br)s2)cc1	24µM	–	–	–	–	?	–
O=C(CN1C(=O)/C(=C2\SC(=S)N(CCS(=O)(=O)O)C2=O)c2ccccc21)Nc1cccc(Br)c1	27µM	·	?	–	–	4.3µM	7.6µM
NC(=O)Nc1ccc(Cl)cc1	21µM	–	–	–	–	24µM	30µM
O=C(N/N=C/c1ccc(O)cc1)c1ccncc1	–	–	–	–	–	·	·
Nc1nnc(Cc2ccc(Cl)c(Cl)c2)s1	19µM	–	–	–	–	7.6µM	19µM
O=C(Cc1ccc(Cl)c(Cl)c1)Nc1cccc(S(=O)(=O)N2CCOCC2)c1	21µM	–	–	–	?	9.5µM	17µM
O=C(Cc1ccc(Cl)cc1)Nc1ccc(S(=O)(=O)N2CCOCC2)cc1	21µM	–	–	–	–	9.5µM	27µM
CC(C)C(C(=O)O)N1C(=O)/C(=C/C=C/c2ccco2)SC1=S (centres undefined)	?	?	8.9µM	–	?	8.5µM	21µM
NS(=O)(=O)c1ccc(NC(=O)Nc2ccc(C(F)(F)F)cc2)cc1	?	–	–	–	–	6µM	13µM
O=C1CCCC2=C1C(c1ccccc1Cl)N=C(Nc1nc3ccccc3o1)N2 (centres undefined)	·	–	·	·	·	·	·
N#Cc1ccc2ccn(CC(=O)NCc3ccccc3)c2c1	?	–	–	–	–	?	21µM
O=C(c1cc(O)c(O)c(O)c1)c1ccc(O)c(O)c1O	·	·	·	–	·	·	·
CC(=O)Nc1ccc(S(=O)(=O)N2CCN(S(=O)(=O)c3ccc4c(c3)OCCO4)CC2)cc1	·	–	·	·	·	·	·
CC(=O)Cn1cnc2c(sc3nc(C)cc(C)c32)c1=O	–	–	–	–	–	·	·
O=S1(=O)N=C(Oc2ccccc2F)c2ccccc21	·	–	·	·	·	·	·
O=C(COC(=O)CNC(=O)c1ccccc1)Nc1cc(C(F)(F)F)ccc1Cl	·	–	·	·	·	·	·
CC(C)(C)OC(=O)NCC(=O)NNC(=O)c1cc2ccccc2[nH]1	·	–	·	·	·	·	·
Cn1c(=O)[nH]c(=O)c2c1nc(SCCN1CCCCC1)n2CCCc1ccccc1	?	–	–	–	–	6.7µM	17µM
COc1ccc(CNC(=O)N2CCN(c3cccc(Cl)c3)CC2)cc1OC	27µM	–	–	–	?	12µM	24µM
COc1ccc(C2Oc3ccccc3C(=O)N2Cc2ccccc2)cc1COc1ccc(NC(C)=O)cc1 (centres undefined)	·	–	·	·	·	·	·
O=C(NNC(=O)c1cc2ccccc2cc1O)c1cccs1	?	–	–	–	?	–	?
COc1cc(/C=C/C(=O)O)ccc1O	·	–	–	–	·	·	·
O=C(CSc1nnc(Cc2ccc(Cl)cc2)o1)Nc1ccccc1	?	–	–	–	–	?	?
SMILES	Tb PFK inh-1	Pin1 inhibitor	PGK inhibitor	PI4K2A inh	Chronic BCR inh	Tb PFK KinaseGlo	Tb PFK inh-2
COc1ccc(C(=S)NCS(=O)(=O)c2ccc(C)cc2)cc1	21µM	–	–	–	?	24µM	27µM
COC(=O)c1cc(Cl)ccc1OC	·	·	·	–	·	·	·
CCOc1ccc(C(C)=O)cc1N1C(=O)C2C3C=CC(C3)C2C1=O (centres undefined)	?	–	?	–	?	·	·
O=C(COC(=O)Cc1c(Cl)cccc1Cl)Nc1ccc2[nH]c(=O)[nH]c2c1	?	–	–	–	–	?	?
Cc1cc([N+](=O)[O-])nn1CCCC(=O)Nc1sc2c(c1C(N)=O)CCCC2	?	–	–	–	–	27µM	24µM
CNc1cccc(S(=O)(=O)N2CCN(S(=O)(=O)c3ccc4c(c3)OCCO4)CC2)c1	·	–	·	·	·	·	·
CN(C)C(=O)CSc1nnc(Cc2ccc([N+](=O)[O-])cc2)o1	?	–	·	–	–	·	·
O=C(Cc1ccc(Cl)c(Cl)c1)Nc1cccc2ncccc12	11µM	–	–	–	?	11µM	11µM
O=C1CCc2cc(S(=O)(=O)NCc3ccccc3)ccc2N1	·	–	·	·	·	·	·
Cc1cc([N+](=O)[O-])nn1CC(=O)Nc1sc2c(c1C(N)=O)CCCC2	–	–	–	–	–	·	·
Fc1ccc(NC(=S)Nc2ccc(F)c(Cl)c2)cc1Cl	?	–	–	–	?	?	–
Cc1cc(CCCOc2c(C)cc(-c3noc(C(F)(F)F)n3)cc2C)on1	·	·	·	–	·	·	·
COc1ccc(N2CCN(C(=O)NCc3ccc(OC)c(OC)c3)CC2)cc1	–	–	–	–	–	·	·
Nc1nnc(CCOc2ccccc2Cl)s1	–	–	–	–	–	·	·
Cc1ccc(/C=C/c2nc3ccccc3c(=O)[nH]2)cc1	–	–	–	–	–	·	·
COc1cc(C2/C(=C(/O)c3ccc(F)cc3)C(=O)C(=O)N2CCCC(=O)O)ccc1O (centres undefined)	?	–	–	–	–	12µM	21µM
Cc1ccc(NC(=O)c2ccc3c(c2)CCC(=O)N3)cc1C	·	–	·	·	·	·	·
O=C(Nc1ccncc1)Nc1ccc(F)c(Cl)c1	?	–	–	–	?	?	?
CC(C)(C)OC(=O)Cc1nnc(-c2cc3ccccc3[nH]2)o1	·	–	·	·	·	·	·
O=C(Cc1ccc(Cl)cc1)Nc1cccc2ncccc12	–	–	–	–	–	·	·
N#Cc1nc(Nc2cccc([N+](=O)[O-])c2)nc(NC2CCCC2)n1	·	–	·	·	·	·	·
Cc1cc(OC(F)F)ccc1NC(=O)Nc1ccc([N+](=O)[O-])cc1	?	–	–	–	?	?	?
O=C(CN1C(=O)/C(=C2/SC(=S)N(CCS(=O)(=O)O)C2=O)c2ccccc21)Nc1cccc(C(F)(F)F)c1	?	·	?	–	–	·	·
O=c1c2cc(Br)cc(Br)c2oc2nc3n(c(=O)c12)CCCS3	–	·	·	·	–	·	·
COc1ccc(C2Nc3ccccc3C(=O)N2CCc2ccccc2)cc1COc1ccc(NC(C)=O)cc1 (centres undefined)	·	–	·	·	·	·	·
Cc1ccc(S(=O)(=O)CNC(=S)c2ccc3ccccc3c2)cc1	?	–	–	–	?	–	30µM
O=C(COC(=O)c1ccccc1O)Nc1cccc(S(=O)(=O)NC2=NCCCCC2)c1	13µM	–	–	–	–	?	?
Cc1cccc(OC2=NS(=O)(=O)c3ccccc32)c1	·	–	·	·	·	·	·
